# Assay results published in paper PMC7862700, “An all-to-all approach to the identification of sequence-specific readers for epigenetic DNA modifications on cytosine”.
# What was measured:
# Assay in all cases: DAPPL (digital affinity profiling via proximity ligation, sequencing); 10 mM Tris-HCl pH 7.5, 50 mM NaCl, 1 mM DTT, 4% glycerol, room temperature, 30 min; GST-TFs on glutathione beads, 16-mer random dsDNA library, 0.1% formaldehyde crosslink after washing; high values mean tight binding
# FLI1 = target: T1, FLI1 (Homo sapiens, UniProt Q01543 1-452); conditions: protein: recombinant; tags: N-terminal GST; dsDNA, one strand shown
# T1 sequence: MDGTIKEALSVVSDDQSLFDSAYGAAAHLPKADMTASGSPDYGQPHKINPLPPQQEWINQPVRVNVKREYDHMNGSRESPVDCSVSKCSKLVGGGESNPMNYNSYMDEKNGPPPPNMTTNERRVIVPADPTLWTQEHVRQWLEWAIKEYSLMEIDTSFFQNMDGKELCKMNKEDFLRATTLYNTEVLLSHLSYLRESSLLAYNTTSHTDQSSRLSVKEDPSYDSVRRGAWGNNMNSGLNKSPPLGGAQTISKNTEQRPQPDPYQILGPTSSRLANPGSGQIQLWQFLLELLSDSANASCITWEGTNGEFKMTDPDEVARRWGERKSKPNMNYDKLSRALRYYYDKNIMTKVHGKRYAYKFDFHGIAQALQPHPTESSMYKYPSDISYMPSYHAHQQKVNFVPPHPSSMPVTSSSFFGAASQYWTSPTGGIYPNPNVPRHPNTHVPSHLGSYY
# Method in brief: (§1)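 Sequencing on an Illumina NextSeq500 followed washing, crosslinking with 0.1% formaldehyde, proximity ligation (BsaI/T4 ligase, 1 h, 37 °C) and PCR amplification of pools that had been incubated for 30 min at room temperature with 200 nmole of a random double-stranded 16-mer DNA library in Tris/NaCl/DTT/glycerol buffer. Each pool held DNA-barcoded human transcription factors, expressed in yeast as GST fusions and captured on glutathione beads, plus a tag-only sample. Binding signal is a hexamer's read frequency for a factor divided by its frequency in the tag-only sample.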
# ELK1 = target: T2, ELK1 (Homo sapiens, UniProt P19419 1-428); conditions: protein: recombinant; tags: N-terminal GST; dsDNA, one strand shown
# T2 sequence: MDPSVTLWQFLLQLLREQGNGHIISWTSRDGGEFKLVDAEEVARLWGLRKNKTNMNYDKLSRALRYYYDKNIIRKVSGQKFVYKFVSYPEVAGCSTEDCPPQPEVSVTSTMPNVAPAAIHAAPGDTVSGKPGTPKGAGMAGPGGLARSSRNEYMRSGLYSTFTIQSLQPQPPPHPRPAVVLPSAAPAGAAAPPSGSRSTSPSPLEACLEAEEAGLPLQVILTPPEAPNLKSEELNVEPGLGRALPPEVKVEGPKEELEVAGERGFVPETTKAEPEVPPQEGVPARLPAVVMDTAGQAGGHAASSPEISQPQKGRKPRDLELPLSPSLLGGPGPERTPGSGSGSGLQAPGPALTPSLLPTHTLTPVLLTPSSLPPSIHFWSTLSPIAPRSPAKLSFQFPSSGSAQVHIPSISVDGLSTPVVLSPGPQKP
# Method in brief: as §1
# GABPA = target: T3, GABPA (Homo sapiens, UniProt Q06546 1-454); conditions: protein: recombinant; tags: N-terminal GST; dsDNA, one strand shown
# T3 sequence: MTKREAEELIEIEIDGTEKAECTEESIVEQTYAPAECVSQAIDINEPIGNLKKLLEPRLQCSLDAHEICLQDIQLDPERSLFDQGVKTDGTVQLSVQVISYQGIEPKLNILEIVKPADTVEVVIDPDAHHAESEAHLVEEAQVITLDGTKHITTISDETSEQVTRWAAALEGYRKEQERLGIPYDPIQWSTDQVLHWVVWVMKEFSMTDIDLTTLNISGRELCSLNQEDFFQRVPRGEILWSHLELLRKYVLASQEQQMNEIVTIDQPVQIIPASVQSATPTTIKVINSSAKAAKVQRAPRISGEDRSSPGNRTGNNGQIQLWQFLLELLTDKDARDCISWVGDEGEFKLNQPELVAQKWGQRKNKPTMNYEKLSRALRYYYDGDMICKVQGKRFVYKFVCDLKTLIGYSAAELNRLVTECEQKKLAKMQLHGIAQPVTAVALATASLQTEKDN
# Method in brief: as §1
# ERG = target: T4, ERG (Homo sapiens, UniProt P11308 1-479); conditions: protein: recombinant; tags: N-terminal GST; dsDNA, one strand shown
# T4 sequence: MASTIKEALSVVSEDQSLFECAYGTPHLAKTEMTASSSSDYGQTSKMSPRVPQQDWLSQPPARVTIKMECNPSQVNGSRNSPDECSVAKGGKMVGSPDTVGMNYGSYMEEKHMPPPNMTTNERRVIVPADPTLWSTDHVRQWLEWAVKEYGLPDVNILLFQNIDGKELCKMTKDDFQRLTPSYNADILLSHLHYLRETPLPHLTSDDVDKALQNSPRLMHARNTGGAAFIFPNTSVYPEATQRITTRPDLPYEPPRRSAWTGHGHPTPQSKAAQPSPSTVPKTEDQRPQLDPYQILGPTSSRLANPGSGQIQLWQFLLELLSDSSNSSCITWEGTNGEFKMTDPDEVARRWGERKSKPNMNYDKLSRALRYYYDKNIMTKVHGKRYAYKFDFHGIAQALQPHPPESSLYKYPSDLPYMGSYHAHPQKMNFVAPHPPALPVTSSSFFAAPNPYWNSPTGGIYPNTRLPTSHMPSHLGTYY
# Method in brief: as §1
# ELF1 = ELF1 (Homo sapiens, UniProt P32519 1-619); conditions: protein: recombinant; tags: N-terminal GST; dsDNA, one strand shown
# Method in brief: as §1
# EHF = target: T5, EHF (Homo sapiens, UniProt Q9NZC4 1-300); conditions: protein: recombinant; tags: N-terminal GST; dsDNA, one strand shown
# T5 sequence: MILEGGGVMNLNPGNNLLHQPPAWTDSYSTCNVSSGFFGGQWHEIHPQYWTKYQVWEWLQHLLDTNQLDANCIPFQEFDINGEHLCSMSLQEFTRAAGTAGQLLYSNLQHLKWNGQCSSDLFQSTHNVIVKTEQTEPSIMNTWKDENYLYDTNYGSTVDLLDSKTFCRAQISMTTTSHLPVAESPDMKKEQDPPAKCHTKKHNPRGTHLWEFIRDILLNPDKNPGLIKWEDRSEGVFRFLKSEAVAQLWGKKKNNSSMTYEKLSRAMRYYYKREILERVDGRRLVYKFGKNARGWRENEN
# Method in brief: as §1
# SPI1 = SPI1 (Homo sapiens, UniProt P17947 1-270); conditions: protein: recombinant; tags: N-terminal GST; dsDNA, one strand shown
# Method in brief: as §1
# SPIB = SPIB (Homo sapiens, UniProt Q01892 1-262); conditions: protein: recombinant; tags: N-terminal GST; dsDNA, one strand shown
# Method in brief: as §1
# ELK3 = target: T6, ELK3 (Homo sapiens, UniProt P41970 1-407); conditions: protein: recombinant; tags: N-terminal GST; dsDNA, one strand shown
# T6 sequence: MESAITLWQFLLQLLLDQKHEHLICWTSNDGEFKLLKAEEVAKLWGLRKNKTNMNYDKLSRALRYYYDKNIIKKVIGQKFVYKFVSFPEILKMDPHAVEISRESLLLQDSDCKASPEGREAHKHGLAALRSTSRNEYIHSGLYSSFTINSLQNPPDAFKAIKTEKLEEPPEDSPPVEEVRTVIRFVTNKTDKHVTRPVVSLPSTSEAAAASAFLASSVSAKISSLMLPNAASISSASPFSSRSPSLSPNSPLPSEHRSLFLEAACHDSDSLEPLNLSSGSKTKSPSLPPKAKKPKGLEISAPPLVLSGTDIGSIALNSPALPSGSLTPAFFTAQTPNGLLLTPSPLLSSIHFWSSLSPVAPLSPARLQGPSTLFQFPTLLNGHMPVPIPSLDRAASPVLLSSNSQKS
# Method in brief: as §1
# FEV = target: T7, FEV (Homo sapiens, UniProt Q99581 1-238); conditions: protein: recombinant; tags: N-terminal GST; dsDNA, one strand shown
# T7 sequence: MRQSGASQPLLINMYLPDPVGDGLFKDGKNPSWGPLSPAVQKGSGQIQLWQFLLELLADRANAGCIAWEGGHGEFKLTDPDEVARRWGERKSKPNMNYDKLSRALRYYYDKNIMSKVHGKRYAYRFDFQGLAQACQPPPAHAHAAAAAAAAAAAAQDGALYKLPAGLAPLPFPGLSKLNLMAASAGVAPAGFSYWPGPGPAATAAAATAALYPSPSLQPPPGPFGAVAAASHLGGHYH
# Method in brief: as §1
# ETV5 = ETV5 (Homo sapiens, UniProt P41161 1-510); conditions: protein: recombinant; tags: N-terminal GST; dsDNA, one strand shown
# Method in brief: as §1
# HSF1 = HSF1 (Homo sapiens, UniProt Q00613 1-529); conditions: protein: recombinant; tags: N-terminal GST; chain copies: 3; dsDNA, one strand shown
# Method in brief: as §1
# SPIC = target: T8, SPIC (Homo sapiens, UniProt Q8N5J4 1-248); conditions: protein: recombinant; tags: N-terminal GST; dsDNA, one strand shown
# T8 sequence: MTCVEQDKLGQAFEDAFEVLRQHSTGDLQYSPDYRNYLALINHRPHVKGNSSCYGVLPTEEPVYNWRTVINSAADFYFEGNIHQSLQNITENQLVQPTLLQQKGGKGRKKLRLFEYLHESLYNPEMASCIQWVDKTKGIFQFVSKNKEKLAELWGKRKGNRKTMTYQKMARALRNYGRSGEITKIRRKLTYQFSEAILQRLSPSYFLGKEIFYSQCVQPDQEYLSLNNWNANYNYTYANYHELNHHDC
# Method in brief: as §1
# ELF4 = ELF4 (Homo sapiens, UniProt Q99607 1-663); conditions: protein: recombinant; tags: N-terminal GST; dsDNA, one strand shown
# Method in brief: as §1
# ELK4 = target: T9, ELK4 (Homo sapiens, UniProt P28324-2 1-405); conditions: protein: recombinant; tags: N-terminal GST; dsDNA, one strand shown
# T9 sequence: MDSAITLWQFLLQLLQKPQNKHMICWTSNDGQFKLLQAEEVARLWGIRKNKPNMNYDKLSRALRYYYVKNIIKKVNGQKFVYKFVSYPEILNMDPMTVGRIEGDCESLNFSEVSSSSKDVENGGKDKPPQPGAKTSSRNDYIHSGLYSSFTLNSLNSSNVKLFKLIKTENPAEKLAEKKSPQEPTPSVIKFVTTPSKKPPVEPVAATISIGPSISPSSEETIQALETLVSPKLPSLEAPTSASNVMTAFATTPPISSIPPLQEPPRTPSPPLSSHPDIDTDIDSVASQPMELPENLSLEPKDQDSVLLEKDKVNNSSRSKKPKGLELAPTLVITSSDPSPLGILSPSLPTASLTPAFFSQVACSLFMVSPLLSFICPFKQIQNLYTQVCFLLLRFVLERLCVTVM
# Method in brief: as §1
# ETV2 = target: T10, ETV2 (Homo sapiens, UniProt O00321 1-342); conditions: protein: recombinant; tags: N-terminal GST; dsDNA, one strand shown
# T10 sequence: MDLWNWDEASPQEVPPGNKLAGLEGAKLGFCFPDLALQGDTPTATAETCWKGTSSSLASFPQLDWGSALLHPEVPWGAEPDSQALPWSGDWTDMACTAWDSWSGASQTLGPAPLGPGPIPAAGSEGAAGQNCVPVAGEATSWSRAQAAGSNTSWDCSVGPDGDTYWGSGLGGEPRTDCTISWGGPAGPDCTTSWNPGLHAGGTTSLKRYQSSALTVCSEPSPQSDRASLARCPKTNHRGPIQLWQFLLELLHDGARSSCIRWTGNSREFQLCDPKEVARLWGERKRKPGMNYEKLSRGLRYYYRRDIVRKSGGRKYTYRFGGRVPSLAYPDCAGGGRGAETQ
# Method in brief: as §1
# ELF3 = target: T11, ELF3 (Homo sapiens, UniProt P78545 1-371); conditions: protein: recombinant; tags: N-terminal GST; dsDNA, one strand shown
# T11 sequence: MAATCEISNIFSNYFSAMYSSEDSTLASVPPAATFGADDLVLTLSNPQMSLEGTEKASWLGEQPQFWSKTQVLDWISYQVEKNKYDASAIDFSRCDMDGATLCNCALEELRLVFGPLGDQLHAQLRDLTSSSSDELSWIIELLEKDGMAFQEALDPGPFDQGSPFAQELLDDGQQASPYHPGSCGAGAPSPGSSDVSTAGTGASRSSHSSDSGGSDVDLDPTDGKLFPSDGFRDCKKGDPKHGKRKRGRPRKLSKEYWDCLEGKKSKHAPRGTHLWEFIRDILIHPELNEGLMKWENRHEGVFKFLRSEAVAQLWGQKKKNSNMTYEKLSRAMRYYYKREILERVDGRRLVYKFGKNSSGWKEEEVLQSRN
# Method in brief: as §1
# CRX = CRX (Homo sapiens, UniProt O43186 1-299); conditions: protein: recombinant; tags: N-terminal GST; dsDNA, one strand shown
# Method in brief: as §1
# ETV1 = ETV1 (Homo sapiens, UniProt P50549 1-477); conditions: protein: recombinant; tags: N-terminal GST; dsDNA, one strand shown
# Method in brief: as §1
# Chain of HSF1 (Q00613 whole entry): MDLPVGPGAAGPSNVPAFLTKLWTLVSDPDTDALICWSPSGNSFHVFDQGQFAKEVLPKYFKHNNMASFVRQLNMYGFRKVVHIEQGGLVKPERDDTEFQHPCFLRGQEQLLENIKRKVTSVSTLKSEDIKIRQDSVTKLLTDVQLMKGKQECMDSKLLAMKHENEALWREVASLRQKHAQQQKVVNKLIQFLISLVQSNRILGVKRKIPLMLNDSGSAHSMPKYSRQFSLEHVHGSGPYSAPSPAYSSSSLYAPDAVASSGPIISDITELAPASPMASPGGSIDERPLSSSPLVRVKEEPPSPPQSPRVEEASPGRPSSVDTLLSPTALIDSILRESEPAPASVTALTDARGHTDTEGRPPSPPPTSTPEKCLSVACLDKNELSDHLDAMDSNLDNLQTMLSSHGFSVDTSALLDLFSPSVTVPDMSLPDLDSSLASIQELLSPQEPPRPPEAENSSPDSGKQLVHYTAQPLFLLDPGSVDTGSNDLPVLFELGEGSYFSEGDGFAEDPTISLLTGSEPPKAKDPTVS
# Chain of ETV5 (P41161 whole entry): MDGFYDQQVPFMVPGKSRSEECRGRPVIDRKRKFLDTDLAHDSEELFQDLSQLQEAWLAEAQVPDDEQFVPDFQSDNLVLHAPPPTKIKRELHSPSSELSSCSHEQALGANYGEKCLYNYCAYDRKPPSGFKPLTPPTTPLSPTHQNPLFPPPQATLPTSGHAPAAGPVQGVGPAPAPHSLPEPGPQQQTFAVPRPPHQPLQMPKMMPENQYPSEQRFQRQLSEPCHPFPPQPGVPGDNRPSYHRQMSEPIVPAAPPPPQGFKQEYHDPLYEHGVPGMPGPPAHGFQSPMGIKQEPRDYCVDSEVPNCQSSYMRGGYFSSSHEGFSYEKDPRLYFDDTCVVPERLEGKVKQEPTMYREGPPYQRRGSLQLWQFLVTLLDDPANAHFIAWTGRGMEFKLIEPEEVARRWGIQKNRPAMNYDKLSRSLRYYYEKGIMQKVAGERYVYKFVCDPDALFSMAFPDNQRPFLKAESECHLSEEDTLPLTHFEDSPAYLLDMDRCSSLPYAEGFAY
# Chain of ETV1 (P50549 whole entry): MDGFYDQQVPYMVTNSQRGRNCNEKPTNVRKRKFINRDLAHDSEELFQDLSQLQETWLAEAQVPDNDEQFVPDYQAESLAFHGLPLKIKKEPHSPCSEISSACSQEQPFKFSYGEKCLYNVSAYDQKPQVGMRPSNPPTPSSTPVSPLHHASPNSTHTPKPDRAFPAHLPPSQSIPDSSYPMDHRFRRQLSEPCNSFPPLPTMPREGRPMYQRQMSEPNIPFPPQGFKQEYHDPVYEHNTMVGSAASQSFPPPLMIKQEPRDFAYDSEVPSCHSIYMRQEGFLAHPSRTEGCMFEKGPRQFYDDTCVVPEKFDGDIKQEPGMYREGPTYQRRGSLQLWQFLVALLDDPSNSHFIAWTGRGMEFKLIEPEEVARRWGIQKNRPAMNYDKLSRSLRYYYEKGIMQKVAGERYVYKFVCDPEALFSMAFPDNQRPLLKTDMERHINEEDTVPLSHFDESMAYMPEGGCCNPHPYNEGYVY
# Chain of CRX (O43186 whole entry): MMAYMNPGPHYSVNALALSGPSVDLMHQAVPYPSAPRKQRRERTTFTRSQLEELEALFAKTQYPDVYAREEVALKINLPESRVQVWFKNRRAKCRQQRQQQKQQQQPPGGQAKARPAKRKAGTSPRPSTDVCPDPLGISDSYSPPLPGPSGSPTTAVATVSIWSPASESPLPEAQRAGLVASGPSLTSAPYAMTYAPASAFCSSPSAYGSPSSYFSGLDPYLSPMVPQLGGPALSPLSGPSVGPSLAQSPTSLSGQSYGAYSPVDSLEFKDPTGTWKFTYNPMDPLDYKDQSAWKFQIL
# Chain of SPIB (Q01892 whole entry): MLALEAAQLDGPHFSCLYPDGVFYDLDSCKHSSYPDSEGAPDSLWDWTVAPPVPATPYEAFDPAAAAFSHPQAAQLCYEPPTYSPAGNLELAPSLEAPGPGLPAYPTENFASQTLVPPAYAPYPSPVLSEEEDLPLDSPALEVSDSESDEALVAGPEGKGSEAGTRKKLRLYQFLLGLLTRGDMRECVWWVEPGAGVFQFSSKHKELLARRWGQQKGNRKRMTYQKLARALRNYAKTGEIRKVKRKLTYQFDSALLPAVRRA
# Chain of ELF4 (Q99607 whole entry): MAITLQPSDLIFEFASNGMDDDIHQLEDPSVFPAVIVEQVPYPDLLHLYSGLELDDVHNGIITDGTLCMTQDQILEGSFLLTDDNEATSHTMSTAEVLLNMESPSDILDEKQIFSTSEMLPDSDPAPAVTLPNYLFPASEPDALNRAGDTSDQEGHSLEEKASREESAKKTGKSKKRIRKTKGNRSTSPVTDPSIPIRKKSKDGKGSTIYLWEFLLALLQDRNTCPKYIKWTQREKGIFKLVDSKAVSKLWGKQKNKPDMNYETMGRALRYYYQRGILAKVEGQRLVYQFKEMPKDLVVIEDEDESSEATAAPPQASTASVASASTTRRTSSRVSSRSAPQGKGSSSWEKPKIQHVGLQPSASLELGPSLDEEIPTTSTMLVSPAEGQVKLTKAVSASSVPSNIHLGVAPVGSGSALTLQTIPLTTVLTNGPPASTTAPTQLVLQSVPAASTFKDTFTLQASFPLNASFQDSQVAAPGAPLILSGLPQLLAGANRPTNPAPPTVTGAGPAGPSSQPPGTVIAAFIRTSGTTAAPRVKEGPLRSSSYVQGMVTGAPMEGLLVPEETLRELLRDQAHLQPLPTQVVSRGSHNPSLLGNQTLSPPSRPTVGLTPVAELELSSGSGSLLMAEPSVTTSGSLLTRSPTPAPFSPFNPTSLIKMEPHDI
# Chain of ELF1 (P32519 whole entry): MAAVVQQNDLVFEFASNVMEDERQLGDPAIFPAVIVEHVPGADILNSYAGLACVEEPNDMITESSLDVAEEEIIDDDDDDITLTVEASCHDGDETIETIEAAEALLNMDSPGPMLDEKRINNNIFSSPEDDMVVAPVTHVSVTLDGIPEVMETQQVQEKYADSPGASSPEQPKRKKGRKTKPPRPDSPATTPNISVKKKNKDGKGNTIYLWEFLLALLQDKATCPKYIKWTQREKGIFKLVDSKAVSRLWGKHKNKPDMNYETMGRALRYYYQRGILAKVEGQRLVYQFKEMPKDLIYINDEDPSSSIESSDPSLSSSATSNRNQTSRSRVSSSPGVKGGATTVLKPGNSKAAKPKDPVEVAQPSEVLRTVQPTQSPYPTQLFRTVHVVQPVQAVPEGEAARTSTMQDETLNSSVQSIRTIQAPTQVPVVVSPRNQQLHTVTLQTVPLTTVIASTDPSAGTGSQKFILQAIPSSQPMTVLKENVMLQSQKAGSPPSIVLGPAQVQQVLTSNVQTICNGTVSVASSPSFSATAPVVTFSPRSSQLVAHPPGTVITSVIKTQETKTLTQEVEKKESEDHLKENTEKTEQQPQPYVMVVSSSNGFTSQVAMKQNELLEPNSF
sequence,measurement,setting,value
TCTTCG,binding signal,FLI1,"1.45 fold enrichment (6-mer frequency, TF over GST control)"
same,binding signal,ELK1,"1.49 fold enrichment (6-mer frequency, TF over GST control)"
same,binding signal,GABPA,"1.45 fold enrichment (6-mer frequency, TF over GST control)"
same,binding signal,ERG,"1.41 fold enrichment (6-mer frequency, TF over GST control)"
same,binding signal,ELF1,"1.51 fold enrichment (6-mer frequency, TF over GST control)"
same,binding signal,EHF,"1.31 fold enrichment (6-mer frequency, TF over GST control)"
same,binding signal,SPI1,"1.47 fold enrichment (6-mer frequency, TF over GST control)"
same,binding signal,SPIB,"1.57 fold enrichment (6-mer frequency, TF over GST control)"
same,binding signal,ELK3,"1.49 fold enrichment (6-mer frequency, TF over GST control)"
same,binding signal,FEV,"1.49 fold enrichment (6-mer frequency, TF over GST control)"
same,binding signal,ETV5,"1.51 fold enrichment (6-mer frequency, TF over GST control)"
same,binding signal,HSF1,"1.97 fold enrichment (6-mer frequency, TF over GST control)"
same,binding signal,SPIC,"1.38 fold enrichment (6-mer frequency, TF over GST control)"
same,binding signal,ELF4,"1.49 fold enrichment (6-mer frequency, TF over GST control)"
same,binding signal,ELK4,"1.45 fold enrichment (6-mer frequency, TF over GST control)"
same,binding signal,ETV2,"1.5 fold enrichment (6-mer frequency, TF over GST control)"
same,binding signal,ELF3,"1.47 fold enrichment (6-mer frequency, TF over GST control)"
same,binding signal,CRX,"1.61 fold enrichment (6-mer frequency, TF over GST control)"
same,binding signal,ETV1,"1.47 fold enrichment (6-mer frequency, TF over GST control)"
